# Bioassay records as filed in PubChem.
# This is a sample that favours compounds with a hit; in the whole collection about 3% have one here.
# SENP6 block: SENP6 protease inhibition; inhibition, % at 10 µM; Q9GZR1; Recombinant SENP6 catalytic domain, aminoluciferin luminescence; hit rate 1.8% among 330,000;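 active means inhibition above about 50% at the single tested dose, limit read from the data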;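 further: plate controls were DMSO wells with enzyme for no effect and DMSO wells lacking enzyme for full effect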
# SENP8 block-1: blocks human SENP8 cleavage of Nedd8 substrate; AID 602440; Q96LD8; hit rate 0.64% among 360,000; inhibition, % at 20 µM; recombinant SENP8, Nedd8 substrate fluorescence; in the data active means inhibition mostly above about 40%, no sharp cut-off; inactive means mostly below about 27%
# Target sequence (Q96LD8 whole entry, looked up): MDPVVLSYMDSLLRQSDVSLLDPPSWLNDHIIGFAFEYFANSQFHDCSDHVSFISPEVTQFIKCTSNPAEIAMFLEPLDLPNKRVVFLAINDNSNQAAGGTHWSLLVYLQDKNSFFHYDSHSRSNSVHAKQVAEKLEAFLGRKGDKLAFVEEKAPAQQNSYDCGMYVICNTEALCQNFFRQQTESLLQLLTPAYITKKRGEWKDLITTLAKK
# SENP8 block-2: blocks the human protease SENP8; purified SENP8, Z-RLRGG-aminoluciferin cleavage, luminescence; inhibition, % at 10 µM; Q96LD8; hit rate 1.2% among 330,000; in the data active means inhibition above about 50%
# PPC-1+TRAIL kill: compounds killing PPC-1 cancer cells with TRAIL present (potentiator screen, no TRAIL-free arm); PPC-1 cells + TRAIL, ATPLite viability luminescence; cell killing (% activity), % at 4 µM or 5 µM; hit rate 0.41% among 220,000;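 active means cell killing above 50% in the first pass at 4 µM, then a duplicate retest at 5 µM averaging 50% or more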;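 further: plate controls were cells with TRAIL plus DMSO for no effect and medium-only wells lacking cells for full effect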
# SENP7 block: SENP7 protease inhibition; recombinant SENP7, Z-RLRGG-aminoluciferin luminescence, 40 min; Q9BQF6; inhibition, % at 5 µM; AID 434973; hit rate 1.5% among 330,000;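 active means inhibition above about 50% at the single test dose, limit read from the data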;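 further: plate controls were DMSO with enzyme for no effect and no enzyme buffer wells for full effect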
# Target sequence (Q9BQF6 706-1050 limits assumed): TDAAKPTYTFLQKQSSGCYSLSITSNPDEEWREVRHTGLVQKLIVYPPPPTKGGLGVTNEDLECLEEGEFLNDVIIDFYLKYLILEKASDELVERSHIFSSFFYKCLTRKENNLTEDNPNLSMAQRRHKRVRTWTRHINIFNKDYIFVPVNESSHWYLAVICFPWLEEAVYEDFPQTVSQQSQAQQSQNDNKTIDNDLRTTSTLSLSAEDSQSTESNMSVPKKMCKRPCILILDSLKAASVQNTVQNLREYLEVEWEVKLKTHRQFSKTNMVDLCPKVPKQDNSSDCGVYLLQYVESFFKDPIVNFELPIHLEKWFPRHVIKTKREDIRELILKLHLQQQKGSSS
# TRAIL sens C8: caspase-8 TRAIL sensitization. hit rate 1% among 360,000. NB7+C8 cells + TRAIL, ATPlite viability luminescence. inhibition (viability loss, TRAIL sensitization), % at 10 µM;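 active means compounds causing at least 50% loss of cell viability in the single-dose screen, relative to plate controls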
# SENP8 inh conf: confirmation of human SENP8 protease inhibitors | shares compounds with SENP8 block-1 | purified SENP8, Nedd8-AMC/pro-Nedd8 cleavage fluorescence, 30 min | inhibition, % at 25 µM | hit rate 15% among 1,400; in the data active means inhibition mostly above about 39%, no sharp cut-off; inactive means mostly below about 34%
# An asterisk follows results filed as active; x = not tested or not shown.
SMILES,SENP6 block,SENP8 block-1,SENP8 block-2,PPC-1+TRAIL kill,SENP7 block,TRAIL sens C8,SENP8 inh conf
COc1ccc(NCc2nnc(SCC(=O)Nc3ccccc3)n2C)cc1,2.9,43.0*,-7.5,2.4,1.9,-0.3,17.3
CC(c1c(O)c2ccccc2[nH]c1=O)C1(C)CCC(O)C(C)(C)O1 (stereo not given),-16.2,44.4*,-13.0,2.2,0.9,1.0,19.4
COc1ccccc1CNC(=O)[C@H](C)NC(=O)C1CCN(C(=O)[C@@H]2CCCN2C(=O)OC(C)(C)C)CC1,0.8,44.9*,8.2,x,-0.6,-6.4,14.4
COCCN(CC(=O)Nc1cccc(C)c1C)C(=O)C1(c2ccc(Cl)cc2)CCC1,-8.8,9.1,0.1,x,1.7,1.9,x
COC(=O)c1c(SCc2cccc3ccccc23)nc(=O)[nH]c1C,-8.7,10.6,-3.8,10.3,-3.3,0.1,x
CN(C)c1ccc(C=Nc2ccc(N(C)C)cc2)cc1,22.1,4.9,-16.5,18.4,22.6,-1.3,x
COc1cccc(-c2c(C(=O)N/N=C(\C)c3ccc(Cl)s3)nnn2-c2nonc2N)c1,0.2,4.8,-8.6,x,-9.8,-2.7,x
O=C1c2cccc3cccc(c23)C(=O)C1(O)O,16.8,51.7*,9.4,x,-2.6,-15.0,40.5
Cc1cccc(NC(=O)COc2coc(CN3CCN(c4ccccc4)CC3)cc2=O)c1C,-2.5,1.4,-15.9,x,18.8,12.4,x
CCCn1nc([N+](=O)[O-])c(C(C#N)c2nc3ccccc3o2)c(Cl)c1=O (stereo not given),7.5,42.7*,6.5,-0.5,-6.2,6.7,31.9
CC(OC(=O)C1CCN(S(=O)(=O)c2ccc3c(c2)OCCO3)CC1)C(=O)NC1(C#N)CCCCC1 (stereo not given),x,2.8,x,x,x,0.9,x
COc1cccc(C(=O)Nc2cccc(-c3ccc(N4CCOCC4)nn3)c2)c1,22.6,-19.0,2.5,x,14.8,41.8,x
CCCCC[C@H](C)N1C[C@H](COCc2ccccc2)Oc2cc(N3CC[C@@H](N(C)C)C3)ccc2S1(=O)=O,x,6.2,x,x,x,28.0,x
Fc1ccc(-n2nnc(-c3ccccc3Cl)n2)cc1,1.0,-0.9,-3.2,x,1.8,10.4,x
O=C(NCc1cccc(Cl)c1)C1CCC(=O)N(CCCN2CCCC2=O)C1 (stereo not given),-6.9,-2.1,3.8,x,-0.9,1.4,x
CCCc1cc(=O)[nH]c(SCC(=O)Nc2ncc(S(=O)(=O)c3ccc([N+](=O)[O-])cc3)s2)n1,-6.9,47.4*,-0.4,11.6,-2.3,1.3,20.8
CCN(CC)CC(=O)Nc1c(C)cccc1C,-1.4,5.1,0.7,10.0,2.1,-8.4,x
Cc1cccc(OCCC(=O)Nc2c(C)n(C)n(-c3ccccc3)c2=O)c1,-10.7,42.0*,-5.5,13.6,0.7,-2.6,6.0
COC(=O)CNC(=O)c1ccccc1,4.5,50.8*,0.9,x,6.6,-1.3,5.4
CC(=O)Nc1ccc(NC(=O)Nc2ccccc2)cc1,13.0,13.8,-2.4,x,17.2,5.8,x
CCc1cccc(NC(=O)Nc2ccc3c(c2)OCO3)c1,8.8,5.2,-6.3,7.3,8.2,1.4,x
COc1ccc(/C=N/NC(=O)c2cccc(NC(C)=O)c2)c(OC)c1,-2.5,-112.4,25.4,x,-3.3,-1.7,x
CCN(CC)c1ccc(N=Cc2ccccc2[N+](=O)[O-])cc1,28.4,66.4*,-7.0,57.4*,7.1,-2.8,31.0
Cc1ccc(C)c(NC(=O)c2cnn3ccccc23)c1,-3.4,-1.2,-1.8,18.5,0.9,18.9,x
CNc1ncnc(Sc2ccc(Cl)cc2)c1[N+](=O)[O-],-2.6,41.6*,7.5,10.3,-0.1,9.7,4.0
SMILES,SENP6 block,SENP8 block-1,SENP8 block-2,PPC-1+TRAIL kill,SENP7 block,TRAIL sens C8,SENP8 inh conf
CN(C)c1ccc(NC(=S)NC(=O)/C=C/c2ccc(Cl)cc2)cc1,-9.6,41.2*,16.5,14.2,6.3,-6.5,26.3
COC(=O)c1ccccc1-c1ccc(C(c2c(C)[nH][nH]c2=O)c2c(C)[nH][nH]c2=O)o1,27.1,50.4*,20.4,x,11.9,-4.1,42.0*
COc1cc(O)c2c(=O)cc(-c3ccccc3)oc2c1,-11.3,53.2*,-10.4,0.4,2.5,4.0,5.3
COc1ccc(CN2CCC(CO)(Cc3cccc(C(F)(F)F)c3)CC2)cc1Cn1cccn1,-14.2,25.1,0.9,11.2,5.2,19.0,x
CC(C)(C)N1C(=O)c2ccc(C(=O)Nc3cc(C(=O)O)cc(C(=O)O)c3)cc2C1=O,-0.8,-2.9,-6.1,x,-1.2,-6.4,x
COc1ccccc1NC(=O)Cc1cccc2ccccc12,-34.6,6.0,1.8,x,12.2,-14.0,x
O=C1c2cc([N+](=O)[O-])cc3cc([N+](=O)[O-])cc(c23)C(=O)N1c1ccccn1,x,42.9*,x,0.8,x,8.0,35.3
Cc1nnc(Sc2cc(NCCCO)c([N+](=O)[O-])c3nonc23)s1,x,75.4*,x,3.6,x,6.9,6.1
Cc1nc(-[n+]2nc(-c3ccncc3)nn2-c2ccccc2)sc1C,x,41.4*,x,x,x,-11.2,29.4
COc1cccc(N=Nc2c(=O)[nH]n3c(=O)cc(C)[nH]c23)c1,12.5,47.5*,-3.8,4.0,-6.5,4.6,32.1
CC(C)[C@H](NC(=O)c1cccc(S(=O)(=O)N2CCOCC2)c1)C(=O)OCC(=O)Nc1cccc(Br)c1,x,16.5,x,x,x,-5.6,x
O=C(O)/C=C\C(=O)Nc1ccc(N2CCN(c3ccc(F)cc3)CC2)cc1,3.8,38.1*,-7.8,14.2,-3.3,3.1,13.7
O=[N+]([O-])c1ccc(CNc2ccc(Cl)cc2)s1,19.0,41.8*,-1.0,x,27.1,-7.0,13.1
CCOC(=O)N1CCN(C(=O)COC(=O)CNC(=O)c2ccc(C)cc2)CC1,-8.4,42.9*,9.0,x,2.1,7.3,21.1
CCC(=O)Oc1ccc(NC(=O)CSCc2ccccc2)cc1,-3.5,3.9,10.2,31.7,-3.9,7.4,x
CC(=O)C1=C(c2ccc(Br)cc2)C(=O)c2ccccc2C1=O,x,9.5,x,23.4,x,27.4,x
CCOC(=O)c1ccc(N2CSC3=C(C#N)C(c4ccc(OC)cc4OC)CC(=O)N3C2)cc1 (stereo not given),-14.1,51.5*,-7.0,-25.4,13.0,19.8,11.8
COc1cc(/C=N/N2CCOCC2)ccc1OCc1ccccc1,13.5,9.7,-15.5,21.7,2.2,18.0,x
O=C(CC(=O)c1ccccc1)Nc1cccnc1,-20.2,4.4,-17.5,0.2,-2.1,-2.0,x
CCSc1nnc(NC(=O)CN2C(=O)N(C)C3(CCCCC3)C2=O)s1,-19.0,2.5,-5.5,x,-1.9,-0.8,x
